LmPK activator – qHTS Assay for Activators of Leishmania Mexicana Pyruvate Kinase (LmPK); purified LmPK, Kinase-Glo ATP luminescence, 1 h; activity change, negative = inhibition, % at 57.5 µM; Q27686; 290,000 tested, under 10 active; calls by dose curve
Target sequence (Q27686 whole entry, looked up): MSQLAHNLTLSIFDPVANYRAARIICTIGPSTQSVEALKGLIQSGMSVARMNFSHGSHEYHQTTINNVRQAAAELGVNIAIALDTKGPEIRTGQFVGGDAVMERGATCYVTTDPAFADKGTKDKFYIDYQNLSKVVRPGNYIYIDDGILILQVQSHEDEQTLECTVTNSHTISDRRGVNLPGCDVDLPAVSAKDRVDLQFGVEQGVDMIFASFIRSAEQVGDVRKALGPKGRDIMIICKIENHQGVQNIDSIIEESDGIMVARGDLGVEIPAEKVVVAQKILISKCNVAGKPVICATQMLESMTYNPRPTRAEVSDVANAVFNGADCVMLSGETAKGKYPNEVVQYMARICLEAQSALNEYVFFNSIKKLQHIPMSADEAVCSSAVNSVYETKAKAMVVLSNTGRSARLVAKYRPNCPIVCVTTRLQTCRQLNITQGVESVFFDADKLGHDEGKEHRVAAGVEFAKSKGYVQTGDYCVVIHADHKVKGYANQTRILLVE
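Purified L. mexicana pyruvate kinase (0.1 nM) with 0.5 mM PEP and 0.1 mM ADP in pH 7.2 imidazole buffer, 1 h at RT. ATP formed measured by Kinase-Glo luminescence; normalized to uninhibited and no-enzyme wells.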
Active calls of the source: *. A selection follows.

SMILES	LmPK activator
c1ccc(-c2noc(-c3ccc4ccccc4c3)n2)nc1	-76.5
Cn1cc(Cl)c(-c2nc3ccccc3[nH]2)n1	-30.2
CN(C)C(=O)Oc1ccc(-c2cn3cc(Cl)ccc3n2)cc1	-61.8
Cc1ccsc1/C=N/Nc1ncnc2nc[nH]c12	-48.9
COCc1n[nH]c(=S)n1-c1cccc2ccccc12	-58.8
O=C(/C=C/Nc1ccccc1C(=O)O)c1cccs1	-52.8
Cc1cc(C)n2nc(-c3ccc(F)cc3)nc2n1	-39.4
CCCCn1c(-c2nn(C)cc2Cl)n[nH]c1=S	-55.2
Cc1ccsc1/C=N/NC(=O)c1sccc1C	-54.2
O=C(c1ccc2c3n(nc2c1)-c1ccccc1CO3)N1CCCCC1	-85.3
Cc1cc(C)nc(N/N=C/c2sccc2C)n1	-41.8
COc1cccc(C(=O)Nc2ccc(C(=O)O)cc2)c1	-47.7
N/C(=N\OC(=O)c1ccccc1Cl)c1ccccc1	-82.6
Cc1ccc(-n2[nH]c(C)c(C=Nc3ccc(S(=O)(=O)Nc4nccs4)cc3)c2=O)cc1	-43.2
O=C1NN(c2ccccc2)C(=O)/C1=C\c1ccc(-c2cc([N+](=O)[O-])ccc2O)o1	-61.0
C=CCn1c(-c2ccccc2)c[nH]c1=S	-86.2
COc1ccc2c(CC(=O)N3CCc4ccccc43)coc2c1	-45.9
COc1cccc(C(=O)/C=C/Nc2cccc(O)c2)c1	-111.0
COC(=O)c1nn(-c2ccc3c(c2)OCO3)cc1O	-83.7
COc1ccc(C(=O)Nn2c(SCC(=O)NCC3CCCO3)nc3ccccc3c2=O)cc1 (stereo unspecified)	-49.5
COc1ccc(/C=N/Nc2nc(=O)[nH]nc2C)cc1OC	-36.2
Cc1cc(-c2ccccc2)c2c(n1)sc1c(O)cc(=O)[nH]c12	-42.8
O=S(=O)(Nc1nc2ccccc2nc1N1CCc2ccccc2C1)c1ccc(Br)cc1	-53.0
CCc1ccc2oc(-c3cccc(N)c3)nc2c1	-59.5
O=C(N/N=C/c1ccccc1Cl)c1n[nH]c2c1CCCC2	-44.3
SMILES	LmPK activator
COc1ccc2[nH]c3c(=O)n(Cc4ccc(C(=O)N5CCC(C(N)=O)CC5)cc4)c(=S)[nH]c3c2c1	0.6
CCOc1cccc(-c2nc3cc(C)ccc3o2)c1	-35.1
Cc1ccc(CN=C2Nc3ccccc3CS2)cc1	-31.0
CN(C)C(=O)c1ccc(NC(=O)c2cncc(Br)c2)cc1	-34.3
CC(=O)Oc1c(Br)cc(N(C(C)=O)S(=O)(=O)c2ccccc2)c2ccccc12	-47.7
O=[N+]([O-])c1cccc(C=Nc2cccc3ccccc23)c1O	-39.6
O=C1CCCc2nc(N3CCc4ccccc43)ncc21	-40.8
c1ccc2nc(-c3nc4ccccc4o3)ccc2c1	-112.0
CCOc1ccc(-c2n[nH]c(=S)n2Cc2ccccc2)cc1	-58.4
O=S(=O)(Nc1ccc(O)c(NS(=O)(=O)c2ccccc2)c1)c1ccccc1	-68.7
C=CCNC(=O)c1ccc2c3n(nc2c1)-c1ccccc1CO3	-71.7
Cc1ccc(C(=O)Nc2ncc(C)s2)o1	-87.6
Cc1ccc(-c2cn3cccc(C)c3n2)cc1	-66.8
Cc1cccc(-n2c(C)n[nH]c2=S)c1C	-34.1
Cc1cc(-c2n[nH]c(=S)n2CC(C)C)cs1	-53.3
CCCCn1c(-c2cc(Cl)ccc2OC)n[nH]c1=S	-68.0
[O-]/[N+](=C\C=C\c1ccccc1)c1ccccc1	-44.6
COc1cccc(C(=O)/C=C/Nc2ccc(NC(C)=O)cc2)c1	-38.8
Cc1ccn2c(c1)nc(=S)n2C(=O)c1ccccc1	-40.5
N/C(=N\OC(=O)/C=C/c1ccccc1)c1ccccc1	-66.1
Clc1ccccc1/C=C/c1nc(-c2ccccn2)no1	-88.9
COc1ccccc1-n1c(-c2ccc(NS(C)(=O)=O)cc2)n[nH]c1=S	-100.7
COc1ccc2c(c1)c1ccc3c(c1n2C)C(=O)C=CC3=O	-43.9
O=C(NC1CCCCCCC1)c1ccc2c(c1)OCO2	-31.5
CC(=O)CSc1nnc(-c2ccc3c(c2)OCO3)o1	-30.9
SMILES	LmPK activator
COc1ccc(OC)c(-n2c(-c3ccc(C)cc3)n[nH]c2=S)c1	-71.3
Cc1cccc(NC(=O)c2ccc(OC3CSC3)cc2)c1	-42.1
O=C(C#Cc1ccccc1)Nc1ccccc1F	-33.5
CCN(CC)CCNC(=O)CCCCn1c(=S)[nH]c2c([nH]c3ccc(OC)cc32)c1=O	-83.6
COc1ccc(C=C2C(=O)c3ccccc3C2=O)cc1O	-34.3
Cc1nn(C)cc1/C=C/C(=O)c1cccs1	-31.9
CC(C)(C)n1nnnc1C(c1ccncc1)N1CCN(c2ccc(O)cc2)CC1 (stereo unspecified)	-38.8
S=c1[nH]nc(CCc2nc3ccccc3[nH]2)n1-c1cccc(Cl)c1	-70.9
O=C(Nc1ccc2ccccc2n1)c1ccccc1Cl	-45.0
O=C(Nc1cccc(F)c1)c1ccc2c(c1)OCO2	-50.5
COC(=O)c1ccc2c(c1)C(C)(C)C(/C=C/c1ccc(O)cc1)=[N+]2C	-49.3
O=C(Nc1cccc(Cl)c1)c1cc(N=Nc2ccc([N+](=O)[O-])cc2Cl)ccc1O	-82.2
Cc1ccc2oc(-c3ccccc3)nc2c1	-83.5
Cc1occc1C(=O)N/N=C/C(Br)=C\c1ccccc1	-46.7
Oc1ccc(-c2n[nH]c(=S)n2Cc2ccccc2)cc1	-91.0
Cn1cccc1C(=O)NCCc1ccccc1	-30.6

Assay outcomes deposited in PubChem BioAssay by National Center for Advancing Translational Sciences (NCATS).
